Each structure is given as a SMILES string. Inconclusive results are not listed. Activity calls are given as the source filed them. The call rests on the fitted dose curve; in most records, active means well fitted curve in the direction sought with a large enough effect; inconclusive means small, poorly fitted or top-dose-only effect, or another doubt; inactive means no such curve, though single readings can be large; an effect the other way counts as inactive or inconclusive.

Assay [1] can be described thus: Quantitative High-Throughput drug screen in 47 multiple myeloma cell lines against the NCATS MIPE library collection: FR4_PLB cell viability assay (AID 1918924; further: nearly all actives have a fitted effect of over 35% in size; further: potency means the concentration at half of the fitted maximal effect). In short, it runs like this:
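Relative luminescence from CellTiter-Glo served as the viability signal, referenced to DMSO-treated (100%) and cell-free medium (0%) controls. Treatment lasted 48 hours at 37C with 500 cells per well.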

The nature of assay [2]: Quantitative High-Throughput drug screen in 47 multiple myeloma cell lines against the NCATS MIPE library collection: Delta47_JCRB cell viability assay (AID 1918925; further: nearly all actives have a fitted effect of over 45% in size; further: potency means the concentration at half of the fitted maximal effect). In short, it runs like this: (§1)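 Primary qHTS used for cherry-picking: cells at 500/well, library compounds for 48 h (37C, 5% CO2), luminescent ATP assay.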
Assay [3] in a line: Quantitative High-Throughput drug screen in 47 multiple myeloma cell lines against the NCATS MIPE library collection: EJM_DSMZ cell viability assay (AID 1918926; further: nearly all actives have a fitted effect of over 30% in size; further: potency means the concentration at half of the fitted maximal effect). Summed up:
as §1

A short description of assay [4]: Quantitative High-Throughput drug screen in 47 multiple myeloma cell lines against the NCATS MIPE library collection: AMO1_DSMZ cell viability assay (AID 1918927; further: nearly all actives have a fitted effect of over 30% in size; further: potency means the concentration at half of the fitted maximal effect). Summed up: as §1
A short description of assay [5]: Quantitative High-Throughput drug screen in 47 multiple myeloma cell lines against the NCATS MIPE library collection: ARP1_JJKsccF8 cell viability assay (AID 1918928; further: nearly all actives have a fitted effect of over 40% in size; further: potency means the concentration at half of the fitted maximal effect). In short, it runs like this: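 Cell viability inhibition in this qHTS is measured via ATP content (CellTiter-Glo) after 48 h drug exposure at 37 °C. Wells hold 500 cells; DMSO-treated wells define 100% and medium-only wells 0%.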

Assay [6] can be described thus: Quantitative High-Throughput drug screen in 47 multiple myeloma cell lines against the NCATS MIPE library collection: ARD_JJKsccE7 cell viability assay (AID 1918929; further: potency means the concentration at half of the fitted maximal effect). In short, it runs like this: as §1
The target of assay [7] is Luciferin 4-monooxygenase (Photinus pyralis) (UniProt P08659). Briefly: Primary firefly luciferase (FLuc) qHTS assay for identification of artifact compounds. (AID 1845220). Further: nearly all actives have a fitted effect of over 60% in size. In short, it runs like this: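 qHTS, 15 min compound preincubation with substrate (10 uM luciferin, 10 uM ATP) at RT, then 10 nM FLuc; 5 min; luminescence; % inhibition vs no-enzyme/DMSO controls, 4-parameter Hill fit.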
(qHTS replaces the single test concentration by a dilution series.)

Assay [8] deals with Nanoluciferase (engineered Oplophorus gracilirostris luciferase). Briefly: Primary Nanoluciferase (NLuc) qHTS assay for identification of artifact compounds. (AID 1845222). Further: series mostly up to about 54 µM. In short, it runs like this:
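Luminescence read-out of secreted NLuc in S16 cell conditioned medium (1:55); compounds tested with 15 min RT preincubation, then Nano-Glo substrate 1:100, 5 min. % inhibition vs no-enzyme and DMSO controls, 4-parameter Hill fit.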

Assay [9] in a line: Primary redox qHTS assay for identification of artifact compounds. (AID 1845223). In short, it runs like this:
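Redox-cycling detection via DTT (250 uM final) oxidation coupled to Amplex Red (25 uM)/HRP (250 mU/mL) in HBSS. 15 min preincubation plus 30 min after DTT, room temperature. Ex/Em 525/598 nm; 4-parameter Hill fit against DMSO and 10 uM DA3003.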

Take `CN[C@@H]1C[C@H]2O[C@@](C)([C@H]1OC)n1c3ccccc3c3c4c(c5c6ccccc6n2c5c31)C(=O)N[C@H]4O`: the Potency in [1] is 2.09 µM (active); in assay [2] it was 0.0469 µM (active); in [3], 0.526 µM (active); in assay [4], 0.332 µM (active); in assay [5], 0.833 µM (active); in assay [6], 0.148 µM (active).
In the case of `N#CC(=Cc1ccc(O)c(O)c1)C(=O)NCc1ccccc1`, the Potency in [1] was 5.26 µM (active); in assay [2] it was 1.66 µM (active); in [3], 14.8 µM (active).
Regarding `C[C@@H]1[C@H](C)CC[C@]2(C(=O)O)CC[C@]3(C)C(=CC[C@@H]4[C@@]5(C)C[C@@H](O)[C@H](O)[C@@](C)(CO)[C@H]5CC[C@]43C)[C@@H]12`, the Potency result in assay [1], in assay [2], in assay [3], in assay [4], in assay [5] and in assay [6] was “inactive” throughout.
Consider `O=C(CCCCCCC(=O)Nc1cccnc1)NO`, for which the Potency was 2.35 µM (active) in assay [1]; 2.96 µM (active) in assay [2]; 7.43 µM (active) in [3]; 2.35 µM (active) in assay [4]; 2.35 µM (active) in assay [5]; 3.32 µM (active) in [6].
With `CN(CC(=O)N(Cc1ccc(C2CCCCC2)cc1)c1ccc(C(=O)O)c(O)c1)S(=O)(=O)c1c(F)c(F)c(F)c(F)c1F`, the Potency was 20.9 µM (active) in [1]; 5.9 µM (active) in [2]; 18.7 µM (active) in assay [3]; 5.26 µM (active) in assay [4]; 23.5 µM (active) in assay [5]; 11.8 µM (active) in assay [6].
On to `CCOC(=O)[C@H](CCc1ccccc1)N[C@@H](C)C(=O)N1[C@@H](C(=O)O)C[C@H]2CCC[C@@H]21`, for which the Potency in assay [1] was 18.7 µM (active); in [2] it was 8.33 µM (active); in assay [3], 20.9 µM (active); in assay [4], 7.43 µM (active); in assay [5] it was 20.9 µM (active); in assay [6], 9.35 µM (active).
Turning to `C=CC(=O)Nc1cc(NC(=O)c2ccc(C)c(NC(=O)c3ccno3)c2)cc(C(F)(F)F)c1`, the Potency in assay [1] is 26.4 µM (active); in assay [2] it was 9.35 µM (active); in [3] it was 16.6 µM (active); in assay [4], 5.26 µM (active); in assay [5], 16.6 µM (active); in [6] it was 5.9 µM (active).
In the case of `COc1ccc([C@@H]2CNC(=O)C2)cc1OC1CCCC1`, the Potency entry in [1], in assay [3], in [4], in [5] and in assay [6] was “inactive” throughout. Besides, the Potency in assay [2] was 3.72 µM (active).
For `CC(=O)O[C@]1(C(C)=O)CC[C@H]2[C@@H]3C=C(C)C4=CC(=O)CC[C@]4(C)[C@@H]3CC[C@@]21C`, the Potency result in assay [1] and in [3] was “inactive” in each case. Besides, the Potency in assay [2] is 8.33 µM (active).
As to `COc1cccc2c1C(=O)c1c(O)c3c(c(O)c1C2=O)C[C@@](O)(C(C)=O)C[C@H]3O[C@H]1C[C@H](N)[C@H](O)[C@H](C)O1`, the Potency in assay [1] is 0.132 µM (active); in [2], 0.0418 µM (active); in [3] it was 0.105 µM (active); in assay [4], 0.118 µM (active); in assay [5], 0.059 µM (active); in assay [6], 0.235 µM (active).
Regarding `COc1ccc(C(C)=O)c(O)c1`, the Potency entry in assay [1], in [2], in assay [3], in assay [4], in [5] and in assay [6] was “inactive” each time.
With `CC1(C)CC(O)CC(C)(C)N1[O]`, the Potency result in [1], in [2], in [3], in assay [4] and in assay [5] was “inactive” throughout.
Regarding `CCOc1cc2c(c(F)c1OCC)C(=N)N(CC(=O)c1cc(N3CCOCC3)c(OC)c(C(C)(C)C)c1)C2`, the Potency result in assay [7] and in [9] was “inactive” throughout. In assay [8], the compound was classed as inactive. In addition, the Potency in assay [1] was 23.5 µM (active); in [2], 14.8 µM (active); in [3] it was 20.9 µM (active); in [5], 18.7 µM (active).
Regarding `Nc1nc2c(c(=O)[nH]1)N(C=O)[C@H](CNc1ccc(C(=O)N[C@@H](CCC(=O)O)C(=O)O)cc1)CN2`, the Potency entry in assay [1], in [2], in [3], in assay [4] and in assay [5] was “inactive” each time.
As for `COc1cc([C@@H]2c3cc4c(cc3[C@H](O)[C@H]3COC(=O)[C@@H]23)OCO4)cc(OC)c1OC`, the Potency is 0.0296 µM (active) in [1]; 0.166 µM (active) in assay [2]; 0.59 µM (active) in assay [3]; 0.0264 µM (active) in assay [4]; 0.0526 µM (active) in [5]; 0.059 µM (active) in assay [6].
Turning to `C=C(C)[C@@H]1CC[C@]2(C)CC[C@]3(C)[C@H](CC[C@@H]4[C@@]5(C)CC[C@H](O)C(C)(C)[C@H]5CC[C@]43C)[C@@H]12`, the Potency result in assay [1], in assay [2], in [3] and in assay [4] was “inactive” each time.
With `CC(=O)OCC(=O)[C@@]1(O)CC[C@H]2[C@@H]3CCC4=CC(=O)CC[C@]4(C)[C@@H]3C(=O)C[C@@]21C`, the Potency result in assay [1], in assay [2], in assay [3], in assay [4], in assay [5] and in assay [6] was “inactive” throughout.
For `c1cc(N[C@@H]2CCNC2)nc(-c2cnc3ccc(-c4cn[nH]c4)cn23)c1`, the Potency entry in [7] and in assay [9] was “inactive” each time. In addition, the call in assay [8] was inactive. The Potency is 11.8 µM (active) in [1], 9.35 µM (active) in assay [2], 13.2 µM (active) in assay [3] and 26.4 µM (active) in assay [6].
Consider `O=C(c1ccc(F)cc1)N1CCC[C@H](c2nc(-c3ccc(F)cc3)no2)C1`, for which the Potency entry in assay [1], in assay [2], in assay [3], in [4], in [5] and in assay [6] was “inactive” throughout.
Turning to `C=CC(=O)N1CCc2ccc(-n3c(=O)ccc4cnc5ccc(-c6cnn(C)c6)cc5c43)cc21`, the Potency in [1] was 1.66 µM (active); in [2], 0.935 µM (active); in [3], 3.72 µM (active); in assay [4], 2.96 µM (active); in assay [5] it was 1.05 µM (active); in assay [6], 0.833 µM (active).

The values are drawn from PubChem BioAssay (NCATS).
